Laboratory results: PubChem BioAssay (NCATS)
Inconclusive results are not listed. Calls of active or inactive are those of the source. Unless noted, calls come from the whole dose curve; as a rule, active = well fitted curve in the direction sought with a large enough effect; inconclusive = small, poorly fitted or top-dose-only effect, or another doubt; inactive = no such curve, though single readings can be large; an effect the other way counts as inactive or inconclusive.

What was measured:
[1] = HPAF-II 24hr Apoptosis Induction qHTS against the NCATS CANVASS Library (AID 1347356); note: 0% is about no effect
Procedure, shortened: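 Luminescent caspase-3/7 signal (DEVD substrate, Caspase-Glo) served as read-out, taken 15 min after reagent addition to HPAF-II cells exposed 24 h to compounds.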

[2] = HEK293 18hr Apoptosis Induction qHTS against the NCATS CANVASS Library (AID 1347357); note: 0% is about no effect
Procedure, shortened: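 Natural products applied to HEK293 for 18 hr; Caspase-Glo 3/7 readout.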

[3] = HPAF-II 12hr Apoptosis Induction qHTS against the NCATS CANVASS Library (AID 1347358); note: 0% is about no effect
Procedure, shortened: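 500 HPAF-II cells/well; cmpds 11-pt; 12 hr, 37 degrees C/5% CO2; Caspase-Glo 3/7 added, 15 min RT dark; luminescence read. Doxorubicin titration as control.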

[4] = HEK293 24hr Apoptosis Induction qHTS against the NCATS CANVASS Library (AID 1347359); note: 0% is about no effect
Procedure, shortened: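 HEK293 cells (500/well, DMEM + 10% FBS) were exposed to compounds in an 11-point series for 24 hours at 37 degrees C, then caspase-3/7 activity was read by Caspase-Glo DEVD luciferase luminescence after 15 min.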

[5] = HPAF-II 18hr Apoptosis Induction qHTS against the NCATS CANVASS Library (AID 1347360); note: 0% is about no effect
Procedure, shortened: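 Luminescent DEVD-substrate signal, proportional to caspase activity, is measured in HPAF-II cells after 18-hour treatment across a concentration series; doxorubicin serves as control.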

[6] = HEK293 12hr Apoptosis Induction qHTS against the NCATS CANVASS Library (AID 1347361); note: 0% is about no effect
Procedure, shortened: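 Luminescent caspase-3/7 signal, proportional to enzyme activity, was recorded from HEK293 cultures in DMEM + 10% FBS treated for 12 hours with titrated natural products (11 points). Doxorubicin (0.1nM - 4uM) served as control.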

[7] = biological target: Luciferin 4-monooxygenase (Photinus pyralis) (UniProt P08659); assay: Firefly luciferase counterscreen qHTS: Assay Interference Panel against the NCATS CANVASS Library (AID 1347363); note: 0% is about no effect
Luciferin 4-monooxygenase (Photinus pyralis), sequence (P08659 whole entry, looked up): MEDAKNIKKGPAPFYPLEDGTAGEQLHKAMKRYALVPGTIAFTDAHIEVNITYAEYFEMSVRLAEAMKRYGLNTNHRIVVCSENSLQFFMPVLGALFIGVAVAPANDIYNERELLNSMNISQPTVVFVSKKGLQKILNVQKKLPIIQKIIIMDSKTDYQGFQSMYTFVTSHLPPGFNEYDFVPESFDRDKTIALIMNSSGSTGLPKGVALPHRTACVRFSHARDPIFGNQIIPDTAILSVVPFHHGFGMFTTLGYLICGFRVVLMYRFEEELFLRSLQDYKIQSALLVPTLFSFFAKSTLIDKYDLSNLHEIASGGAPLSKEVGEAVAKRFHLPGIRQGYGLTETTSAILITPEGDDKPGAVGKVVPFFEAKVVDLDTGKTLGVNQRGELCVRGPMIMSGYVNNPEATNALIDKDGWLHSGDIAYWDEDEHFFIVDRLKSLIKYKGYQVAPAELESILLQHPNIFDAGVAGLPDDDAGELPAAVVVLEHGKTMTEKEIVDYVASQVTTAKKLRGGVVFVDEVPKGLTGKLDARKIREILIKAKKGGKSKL
Procedure, shortened: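 Purified P. pyralis luciferase was added to compounds (11-point series) preincubated 15 min at room temperature with substrate containing 0.013 mM D-luciferin and 0.013 mM ATP; luminescence was read after 5 min.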

[8] = qHTS for ATAD5 Agonist screened against the NCATS CANVASS Library (AID 1347367);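 note: luciferase reporter driven by ATAD5 which rises upon DNA damage; 0% is about no effect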
Procedure, shortened: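 Genotoxicity was scored as increased ATAD5-luciferase luminescence in HEK293T after 16hr of exposure, with cell viability measured by fluorescence beforehand in the same well.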

[9] = biological target: Nuclear receptor subfamily 1 group I member 3 (Homo sapiens) (UniProt Q14994); assay: qHTS for Constitutive Androstane Receptor (CAR) Antagonist screened against the NCATS CANVASS Library (AID 1347372); note: potency is the fitted concentration of half-maximal effect;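 for activity change, negative = inhibition: cells stimulated with 50 nM CITCO agonist so inhibition reflects antagonism; % is set by controls: 0 for no effect and ±100 for the full control effect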
Nuclear receptor subfamily 1 group I member 3 (Homo sapiens), sequence (Q14994 whole entry, looked up): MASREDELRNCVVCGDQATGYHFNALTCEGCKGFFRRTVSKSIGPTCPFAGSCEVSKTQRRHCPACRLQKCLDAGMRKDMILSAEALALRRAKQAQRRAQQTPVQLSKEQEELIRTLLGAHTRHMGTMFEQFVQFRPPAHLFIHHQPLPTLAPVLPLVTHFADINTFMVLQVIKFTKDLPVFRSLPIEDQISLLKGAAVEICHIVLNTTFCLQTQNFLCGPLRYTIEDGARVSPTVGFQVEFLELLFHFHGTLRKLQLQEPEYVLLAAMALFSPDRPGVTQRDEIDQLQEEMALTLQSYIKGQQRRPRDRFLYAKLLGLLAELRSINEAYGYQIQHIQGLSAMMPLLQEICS
Procedure, shortened: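 HepG2 cells stably carrying hCAR and a CYP2B6-2.2kb luciferase reporter were exposed to compounds plus 50 nM CITCO for 24hr at 37C. CAR activity was read by ONE-Glo luminescence, with viability measured first by CellTiter-Fluor.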

[10] = 10-beta competent E. coli microbial cell viability qHTS against the NCATS CANVASS Library (AID 1347376); note: 0% is about no effect
Procedure, shortened: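 E. coli 10-beta, 0.2 OD; cpds 11-pt; o/n 37C, 5% CO2; BacTiter-Glo 20 min RT; luminescence (ATP) = viable cells. Daunomycin ctrl.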

[11] = Inflammasome Signaling qHTS Counterscreen: IL-1-beta AlphaLISA counterscreen against the NCATS CANVASS Library (AID 1347381);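 note: cell-free check with purified IL-1β in medium and no THP-1 cells; 0% is about no effect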
Procedure, shortened: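 Cell-free interference check: compounds added to medium spiked with 4 pg purified IL-1β. Anti-IL-1β acceptor beads (6 ug/mL) with 0.6 nM biotinylated antibody added for 1 h at RT, then streptavidin donor beads (24 ug/mL) for 30 min in the dark. AlphaLISA read at 680/615 nm.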

[12] = Cytotoxicity qHTS for assessment of Hepg2 cells membrane integrity screened against the NCATS CANVASS Library (AID 1347387)
Procedure, shortened: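 qHTS, 11-pt conc. series, 0.59 nM - 46 uM final; HepG2 2000 cells/well, overnight attachment; 5 hr compound exposure 37C/5% CO2; CytoTox-ONE, 10 min RT; fluorescence ex560/em590 = LDH from damaged membranes.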

[13] = qHTS for activators of dead-cell proteases activity screened against the NCATS CANVASS Library (AID 1347392);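 note: luminescence from protease leaking out of membrane-damaged cells cleaving impermeant substrate; 0% is about no effect; rising signal means more cytotoxicity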
Procedure, shortened: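 HepG2 cells (2000/well) attached 18 h at 37C, then exposed 5 h to compounds (11-point qHTS). Dead-cell protease activity read as luminescence from cell-impermeant AAF-aminoluciferin substrate after 15 min at room temperature.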

[14] = qHTS to identify inhibitors of the type 1 interferon - major histocompatibility complex class I in skeletal muscle: primary screen against the NCATS Mechanism Interrogation Plate v5.0 (MIPE) Libary (AID 1347411); note: potency is the fitted concentration of half-maximal effect; nearly all actives have a fitted effect of over 65% in size
Procedure, shortened: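 Luminescence from HiBiT-tagged endogenous HLA-B*08:01 served as the MHC class I read-out. CRISPR-engineered C25cl48 human myoblasts received 4.0 ng/ml IFN-beta plus compound for 24 hrs, with an 11-point, 1:3 series topping at 46 uM final.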

[15] = Primary qHTS for inhibitors of nuclear receptor binding SET domain protein 2 (NSD2) in an isogenic RCH-ACV NSD2 p.E1099K mutant (9B) (AID 1645876); note: potency is the fitted concentration of half-maximal effect; nearly all actives have a fitted effect of over 70% in size
[16] = Primary qHTS for inhibitors of nuclear receptor binding SET domain protein 2 (NSD2) in an RCH-ACV wild type WT cells (2C) (AID 1645877); note: potency is the fitted concentration of half-maximal effect; nearly all actives have a fitted effect of over 70% in size
[17] = biological target: Glutathione peroxidase 1 (Homo sapiens) (UniProt P07203); assay: Primary qHTS Assay for Inhibitors of Recombinant Selenoprotein Glutathione Peroxidase 1 (GPX1) (AID 1845191); note: nearly all actives have a fitted effect of over 65% in size
Glutathione peroxidase 1 (Homo sapiens), sequence (P07203 whole entry, looked up): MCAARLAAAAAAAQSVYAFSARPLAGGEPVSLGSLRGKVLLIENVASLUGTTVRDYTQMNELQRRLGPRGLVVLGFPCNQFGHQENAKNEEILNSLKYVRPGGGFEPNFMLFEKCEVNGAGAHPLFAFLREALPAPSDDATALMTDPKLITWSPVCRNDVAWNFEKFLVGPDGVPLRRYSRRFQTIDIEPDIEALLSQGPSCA
Procedure, shortened: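 Recombinant GPX1 (10 nM final) was preincubated with compound for 30 min at room temperature, then reacted with 1 mM GSH, 0.5 mM CHP, 0.5 mM NADPH and 100 nM glutathione reductase; NADPH fluorescence (340/450 nm) was read at 0 and 15 min.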

[18] = biological target: Phospholipid hydroperoxide glutathione peroxidase GPX4 (Homo sapiens) (UniProt P36969); assay: Primary qHTS Assay for Inhibitors of Recombinant Selenoprotein Glutathione Peroxidase 4 (GPX4) (AID 1845192); conditions: outcome: dose series up to 50 µM unless noted; note: % is set by controls: 0 for no effect and ±100 for the full control effect; nearly all actives have a fitted effect of over 65% in size
Phospholipid hydroperoxide glutathione peroxidase GPX4 (Homo sapiens), sequence (P36969 whole entry, looked up): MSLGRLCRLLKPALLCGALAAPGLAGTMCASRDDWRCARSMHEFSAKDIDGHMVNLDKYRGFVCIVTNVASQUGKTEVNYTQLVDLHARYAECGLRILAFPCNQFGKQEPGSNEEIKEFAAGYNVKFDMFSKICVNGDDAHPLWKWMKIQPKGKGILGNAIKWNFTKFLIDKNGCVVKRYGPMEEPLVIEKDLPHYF
Procedure, shortened: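 GR-coupled readout: 100 nM GR, 1 mM GSH, 0.5 mM NADPH; NADPH fluorescence (ex 340/em 450 nm) read at t=0 and after 15 min RT. GPX4 200 nM, preincubated 30 min with compound; substrate 0.5 mM CHP.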

[19] = qHTS drug screen for cell cycle checkpoint inhibitors in PARPi-resistant BRCA-mutant ovarian cancer cell lines. (AID 1963452; calls by dose curve; note: potency is the fitted concentration of half-maximal effect); conditions: PEO1/OlaR viability, CellTiter-Glo luminescence, 96 h; for Z-AUC: stronger effect = lower value
Procedure, shortened: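 PEO1, PEO4 and PEO1/OlaR ovarian cancer cells, 600 per well, exposed 96 h at 37C to a dilution series. Viability read by CellTiter-Glo luminescence, normalized to DMSO and empty wells; activity summarized as Z-AUC.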

[20] = qHTS assay to identify inhibitors of the type 1 interferon - major histocompatibility complex class I in skeletal muscle: Counter screen cell viability and HiBit confirmation (AID 1347412); conditions: iHSKM muscle cells + IFN-b, HiBiT or CellTiter-Glo, 24 h; for Potency: HiBiT; for activity change, negative = inhibition: Viability, at 45.9 µM (top of the series); note: potency is the fitted concentration of half-maximal effect; for activity change, negative = inhibition: % is set by controls: 0 for no effect and ±100 for the full control effect; for all read-outs here: nearly all actives have a fitted effect of over 60% in size
Procedure, shortened: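 Human myoblast knock-in line, 4.0 ng/ml IFN-beta stimulation, 24 h compound treatment. Endpoints: HiBiT lytic luminescence (HLA-B level) and CellTiter Glo (ATP). Dosing 12 concentrations, 3-fold steps, 46 uM highest final.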

[21] = measured here: PEO1 parental Z-AUC

CC(C)[C@@H]1CC(=O)c2coc3c2[C@H]1C[C@@H](C)C3=O
inactive: outcome [1] | Potency [2] | Potency [3] | Potency [4] | Potency [5] | outcome [6] | Potency [7] | Potency [8] | Potency [9] | outcome [10] | outcome [11] | outcome [12] | Potency [13]

COc1ccc([C@@H]2c3cc4c(cc3C[C@H](C)C2C)OCO4)cc1OC (stereo partly drawn)
inactive: outcome [1] | Potency [2] | Potency [3] | Potency [4] | Potency [5] | outcome [6] | Potency [7] | Potency [8] | Potency [9] | outcome [10] | outcome [11] | outcome [12] | Potency [13]

COc1ccc([C@@H]2c3cc4c(cc3C(=O)[C@H](C)C2C)OCO4)cc1OC (stereo partly drawn)
inactive: outcome [1] | Potency [2] | Potency [3] | Potency [4] | Potency [5] | outcome [6] | Potency [7] | Potency [8] | Potency [9] | outcome [10] | outcome [11] | outcome [12] | Potency [13]

CC[C@H]1[C@@H](C)[C@@H](c2cc(OC)c(OC)cc2OC)[C@H](C)[C@@H](c2cc(OC)c(OC)cc2OC)[C@@]12C=C(OC)C(=O)C=C2OC
inactive: outcome [1] | Potency [2] | Potency [4] | outcome [6] | Potency [7] | Potency [8] | Potency [9] | outcome [10] | outcome [11] | outcome [12] | Potency [13]

COc1cc2c(cc1OC)[C@@H](c1ccc3c(c1)OCO3)C(C)[C@@H](C)C2=O (stereo partly drawn)
inactive: outcome [1] | Potency [2] | Potency [3] | Potency [4] | Potency [5] | outcome [6] | Potency [7] | Potency [8] | Potency [9] | outcome [10] | outcome [11] | outcome [12] | Potency [13]

COC(=O)[C@@]1(C)CCC[C@]2(C)c3cc(OC)ccc3CC[C@@H]12
inactive: outcome [1] | Potency [2] | Potency [3] | Potency [4] | Potency [5] | outcome [6] | Potency [7] | Potency [8] | Potency [9] | outcome [10] | outcome [11] | outcome [12] | Potency [13]

COc1cccc2c1C(=O)c1c(O)c3c(c(O)c1C2=O)C[C@@](O)(/C(CO)=N/NC(=O)CCCCCN1C(=O)C=CC1=O)C[C@@H]3O[C@H]1C[C@H](N)[C@H](O)[C@H](C)O1
-1.6: Z-AUC [19, 21]
active: Potency [14] 3300 nM | Potency [15] 209 nM | Potency [16] 132 nM | Potency [19] 1100 nM | Potency [20] 2790 nM
inactive: Potency [17] | Potency [18] | activity change, negative = inhibition [20] -0.403%
-1.55: Z-AUC ([19]; measured here: PEO4 Z-AUC)

O=C(/C=C/c1ccc(CN(CCO)CCc2c[nH]c3ccccc23)cc1)NO
inactive: Potency [17] | Potency [18] | activity change, negative = inhibition [20] -12.6%
active: Potency [14] 186 nM | Potency [15] 132 nM | Potency [16] 132 nM | Potency [19] 174 nM | Potency [20] 198 nM
-1.35: Z-AUC [19, 21]
-1.27: Z-AUC ([19]; measured here: PEO4 Z-AUC)

O[C@H]1C=C2[C@H]3CN(Cc4cc5c(cc43)OCO5)[C@H]2C[C@@H]1O
active: Potency [9] 13200 nM
inactive: outcome [1] | Potency [2] | Potency [3] | Potency [4] | Potency [5] | outcome [6] | Potency [7] | Potency [8] | outcome [10] | outcome [11] | outcome [12] | Potency [13]

C[C@H](c1cnc(N)[nH]1)c1ccc(O)c2[nH]cc(-c3cnc(-c4c[nH]c5ccccc45)c(=O)[nH]3)c12
inactive: Potency [2] | Potency [3] | Potency [4] | Potency [5] | outcome [6] | Potency [7] | Potency [8] | Potency [9] | outcome [10] | outcome [12] | Potency [13]

O=C(/C=C\n1cnc(-c2cc(C(F)(F)F)cc(C(F)(F)F)c2)n1)NNc1cnccn1
active: Potency [14] 7390 nM | Potency [15] 2630 nM | Potency [16] 2090 nM | Potency [20] 625 nM
-2.16: Z-AUC [19, 21]
-1.63: Z-AUC ([19]; measured here: PEO4 Z-AUC)
inactive: Potency [17] | Potency [18] | Z-AUC [19] -0.586 | activity change, negative = inhibition [20] -1.81%

C=C[C@@](C)(O)CC[C@@H]1[C@@]2(C)CCCC(C)(C)[C@@H]2CC[C@@]1(C)O
inactive: Potency [2] | Potency [3] | Potency [4] | Potency [5] | outcome [6] | Potency [7] | Potency [8] | outcome [10] | outcome [11] | outcome [12] | Potency [13] | Potency [17]

C/C(=C\[C@H](C)C(=O)C[C@H](O)CC1CC(=O)NC(=O)C1)[C@@H]1OC(=O)CCCC/C=C/[C@@H](O)C[C@@H]1C
active: Potency [9] 14800 nM
inactive: outcome [1] | Potency [2] | Potency [3] | Potency [4] | Potency [5] | outcome [6] | Potency [7] | Potency [8] | outcome [10] | outcome [11] | outcome [12] | Potency [13]

C/C1=C/[C@@H](C)[C@H](O)C/C=C/CC/C=C/C(=O)O[C@@H]1[C@H](C)C(=O)CCCC1CC(=O)NC(=O)C1
inactive: outcome [1] | Potency [2] | Potency [3] | Potency [4] | Potency [5] | outcome [6] | Potency [7] | Potency [8] | Potency [9] | outcome [10] | outcome [11] | outcome [12] | Potency [13]
